CHX counter – counter-screen for Shiga toxin inhibitors: cycloheximide protein synthesis inhibition | max response, % | cell reporter, cycloheximide protein synthesis inhibition counterscreen | hit rate 12% among 300,000; in the data active = max response mostly above about 13%, no sharp cut-off; inactive = mostly below about 14%; also: read at 38.3 µM for the half of the compounds with a filed dose
LmPK inhibitor – inhibitors of Leishmania mexicana pyruvate kinase; Q27686; purified LmPK, Kinase-Glo ATP luminescence, 1 h; Potency, µM (titrated, usually from 57.5 µM), actives largely listed as inhibitors; hit rate 0.37% among 290,000
Target sequence (Q27686 whole entry, looked up): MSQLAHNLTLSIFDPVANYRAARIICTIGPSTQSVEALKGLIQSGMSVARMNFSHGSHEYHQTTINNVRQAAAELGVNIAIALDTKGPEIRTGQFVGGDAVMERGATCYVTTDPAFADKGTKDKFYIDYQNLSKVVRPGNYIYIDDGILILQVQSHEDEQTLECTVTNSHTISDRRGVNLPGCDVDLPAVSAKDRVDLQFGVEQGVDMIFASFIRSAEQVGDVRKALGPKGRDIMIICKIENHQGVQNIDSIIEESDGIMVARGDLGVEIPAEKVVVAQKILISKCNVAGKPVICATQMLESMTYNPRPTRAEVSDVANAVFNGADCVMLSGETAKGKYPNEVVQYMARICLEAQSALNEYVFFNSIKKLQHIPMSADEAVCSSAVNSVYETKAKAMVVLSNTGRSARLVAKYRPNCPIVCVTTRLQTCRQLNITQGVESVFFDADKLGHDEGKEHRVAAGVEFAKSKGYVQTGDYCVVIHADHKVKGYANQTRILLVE
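Kinase-Glo luminescence read after 1 h RT reaction of 0.1 nM LmPK with 0.5 mM PEP and 0.1 mM ADP. Activity scaled between uninhibited and enzyme-free controls.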
NS1 function inh – influenza NS1 inhibition; Potency, µM (doses to about 46.1 µM); hit rate 0.4% among 270,000; calls by dose curve; also: actives are rising curves; nearly all actives have a fitted effect of over 50% in size
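In this qHTS, NS1 from influenza A is expressed in budding yeast, where it slows growth. Cells are switched from glucose to 2% galactose medium (pH 6.0, -URA), treated with compound, and growth recovery is read at OD600.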
Shiga inhibitor – blocks Shiga toxin action in Vero cells; inhibition, % at 38.7 µM; hit rate 9.2% among 290,000; Vero cells, Shiga toxin protein synthesis inhibition reporter; in the data active = inhibition mostly above about 28%, no sharp cut-off; inactive = mostly below about 43%
FBPA Giardia inh – Giardia lamblia aldolase inhibition; A8B2U2; purified Giardia FBPA; Potency, µM (highest dose often 59.6 µM), most hits filed as inhibitors; hit rate 0.71% among 290,000; AID 2451; also: nearly all actives have a fitted effect of over 55% in size
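Giardia FBPA (40 nM reagent) was preincubated 10 min at RT with compound (up to 57.5 uM final), then substrate plus GAPDH/TPI/NAD/arsenate coupling system with diaphorase/resazurin was added; resorufin fluorescence (525/598 nm) was read after 20 min.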
A number is an active result; - = inactive; ? = inconclusive; . = no result given; [ ] = another dose, or the depositor's remark. Sampled rows, rich in hits. Any-hit rate of the full collection: about 14%. Unless noted, calls follow the shape of the dose curve; as a rule, active = well fitted curve in the direction sought with a large enough effect; inconclusive = small, poorly fitted or top-dose-only effect, or another doubt; inactive = no such curve, though single readings can be large; an effect the other way counts as inactive or inconclusive.

SMILES | CHX counter | LmPK inhibitor | NS1 function inh | Shiga inhibitor | FBPA Giardia inh
COc1ccc2c(c1OC)C(=O)OC2Nc1nc(-c2cc3cc(Br)ccc3oc2=O)cs1 (configuration not stated) | 36.7 | - | - | 79.9 | -
COc1ccccc1CNC(=O)Cc1ccc(C)cc1 | 25.4 | - | - | - | -
S=C(Nc1ccc(Cl)cc1Cl)N1CCCCC1 | 17 | - | - | - | -
O=C(N/N=C/c1ccccn1)c1cc(Br)ccc1O | 32 | - | - | 48 | ?
Cc1ccc2occ(/C=C/C(=O)O)c(=O)c2c1 | - | - | - | - | .
CC[N+]1(CC)CC2=Cc3c(ccc4ccccc34)C(C)C2C1 (configuration not stated) | - | - | - | - | -
COc1ccc2nc(NC(=O)CSc3nnc(-c4ccoc4C)n3C)sc2c1 | 46 | - | - | 80 | -
COc1ccc2c(C)nc(Nc3nc(C)c(C)c(=O)[nH]3)nc2c1 | 48 | - | - | - | -
O=C(c1ccc(COc2ccccc2Br)cc1)N1CCCCC1 | 34 | - | - | 50 | -
CN(C)c1ccc(/C=N/NC(=S)NCc2ccco2)cc1 | - | - | - | 23 | -
CCOC(=O)c1ccc(OCCOc2ccccc2C)cc1 | 34 | - | - | . | ?
CNc1oc(-c2ccc(OCc3ccccc3)cc2)nc1C#N | 24 | - | - | - | -
CC1COc2ccccc2C1=O (configuration not stated) | . | . | . | . | -
O=C(NC1CCCCCC1)c1ccc(Cl)c(S(=O)(=O)N2CCOCC2)c1 | - | - | - | - | -
O=C(NC1CCCCC1)N1CCN(c2nc(-c3ccccc3)cs2)CC1 | - | - | - | - | -
Cc1cc(/C=N/NC(=O)c2ccncc2)c(C)n1-c1cccc(C(F)(F)F)c1 | - | - | - | - | -
CC1(OC(=O)C2CCCC2)C(=O)C=C2C=C(c3ccsc3)N(c3cccc(C#N)c3)C=C2C1=O (configuration not stated) | . | -[11.5 µM] | . | . | -[12.9 µM]
CC(C(=O)Nc1ccc(Cl)cc1)N1C(=O)NC2(CCCC2)C1=O (configuration not stated) | - | - | - | - | -
CC[C@H](C)[C@H](NC(=O)c1ccc(Cl)cc1)C(=O)OCC(=O)c1ccc2c(c1)NC(=O)CO2 | - | - | - | - | -
Cc1nc(C)c(C(=O)N2CCCC(C(=O)c3ccc4ccccc4c3)C2)s1 (configuration not stated) | - | - | - | - | -
O=C(c1ccc2nc(-c3ccco3)c(-c3ccco3)nc2c1)N1CCC2(CC1)OCCO2 | - | - | ? | - | 7.08µM
CCN1C(=O)[C@H]2[C@H]3[C@H](O)[C@H](O)C/C(=N/O[C@@H](C)CN4CCCCc5nc(C)c(C)cc54)[C@@H]3CC[C@@H]2C1=O | . | . | . | . | -[12.9 µM]
O=C(/C=C/c1ccc([N+](=O)[O-])cc1)N1CCN(c2ccccc2F)CC1 | 15 | - | - | 46 | -
CC(C)c1ccc(C(C)NC(=O)C2CCCC2)cc1 (configuration not stated) | - | - | - | - | -
O=C(Nc1ncccn1)c1cccc(F)c1 | 11 | - | - | 21 | -
SMILES | CHX counter | LmPK inhibitor | NS1 function inh | Shiga inhibitor | FBPA Giardia inh
Cc1cc(C)c(C(=O)CN2C(=O)NC3(CCC(C)CC3)C2=O)cc1C (configuration not stated) | - | - | . | - | -
CC(=O)Nc1ccccc1NC(=O)C/C(C)=N/NC(=O)c1cccnc1 | - | - | - | 48 | -
Cc1ccc(OCc2cc(C(=O)N3CCCCCCC3)no2)cc1C | 20.2 | - | - | 37.7 | .
CC(C)(C)C1=CC(=O)C(N2CCOCC2)=CC1=O | - | - | - | - | 1.77µM
O=C(O)c1cccc(Nc2ncnc3ccccc23)c1 | - | - | - | - | -
CC(=O)c1cccc(NC(=S)NC(=O)c2ccc(C)cc2Cl)c1 | 38 | - | - | 90 | -
O=C(NCCN1CCOCC1)c1cc(-c2ccc(Br)cc2)on1 | - | - | - | - | -
CC(C)(C)c1csc(CS(=O)(=O)c2ccccn2)n1 | 24 | - | - | 88 | -
CC(=O)Nc1ccc2c(c1)ncn2-c1ccccc1 | 49 | - | - | 56 | -
Cc1cc(N/N=C/c2cccc(Br)c2)nc2ccccc12 | 33 | - | - | 24 | -
Cc1ccc(C(=O)Nc2cccc(-c3cn4ccccc4n3)c2)cc1 | 41 | - | - | 81 | -
C[C@H]1CC[C@@]2(NC1)O[C@@H]1C[C@@H]3[C@@H]4CC=C5C[C@@H](O)CC[C@]5(C)[C@@H]4CC[C@]3(C)[C@H]1[C@@H]2C | . | . | - | . | .
O=C(NC(Cc1cc(=O)[nH]c2ccccc12)C(=O)O)c1ccc(Cl)cc1 (configuration not stated) | . | . | . | . | -
CN(C)c1ccc(/C=C2\C(=O)Nc3ccccc32)c2ccccc12 | - | . | . | - | -
O=C(NC(=S)N1CCN(c2ccc(F)cc2)CC1)c1cccs1 | - | - | - | - | -
CC(=O)O[C@]12CC[N@+]3(C)CCCC[C@@H]3[C-]1Nc1ccccc12 | . | . | - | . | .
